Assay results as given in PubChem BioAssay (EPA / NIEHS).
“And” between values parts separate entries of the source, which are not always exact repeats. Equal values may be shown once. Where a structure was tested more than once in an assay, its records may differ in their call. The source made the active and inactive calls. Rule for the calls: active = hit-call score of the fitted dose curve at least 0.9, where 1 is the maximum; inactive = score below 0.9.

What was measured:
[1] = read-out: urokinase Plasminogen Activator (uPA), PLAU (gene 5328); test: BSK_BF4T_uPA: BioMAP Diversity Plus: BF4T Assay for urokinase Plasminogen Activator (uPA) Biomarker Activity (AID 2284275); conditions: primary human bronchial epithelial cells with fibroblasts
In short: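 uPA levels measured by ELISA at 24 hours in BF4T cultures (bronchial epithelial cells plus dermal fibroblasts) and compared with DMSO; cytotoxicity tracked in parallel cultures by sulforhodamine B staining.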

[2] = read-out: Matrix Metallopeptidase 9 (MMP9), MMP9 (gene 4318); test: BSK_BF4T_MMP9: BioMAP Diversity Plus: BF4T Assay for Matrix Metallopeptidase 9 (MMP9) Biomarker Activity (AID 2284276); conditions: primary human bronchial epithelial cells with fibroblasts
In short: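 MMP-9 levels were measured by ELISA after 24 h exposure of bronchial epithelial cell/dermal fibroblast co-cultures, with DMSO as baseline. Parallel cultures were stained with 0.1% SRB after TCA fixation, read at 560 nm, to flag overt cytotoxicity.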

[3] = read-out: Interleukin-8 (IL8), CXCL8 (gene 3576); test: BSK_IMphg_IL8: BioMAP Diversity Plus: IMphg Assay for Interleukin-8 (IL8) Biomarker Activity (AID 2284277); conditions: primary human endothelial cells with macrophages
In short: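 IL-8 levels were measured by ELISA 24 h after dosing in primary human venular endothelial cell–macrophage cultures, referenced to DMSO; parallel SRB staining monitored overt cytotoxicity.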

[4] = read-out: Intercellular Adhesion Molecule 1 (ICAM1), ICAM1 (gene 3383); test: BSK_BE3C_ICAM1: BioMAP Diversity Plus: BE3C Assay for Intercellular Adhesion Molecule 1 (ICAM1) Biomarker Activity (AID 2284278); conditions: primary human bronchial epithelial cells
In short: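 ELISA read-out of ICAM-1 on human lung bronchial epithelial primary cells, 24 h post-dosing; positive-direction curve fit, DMSO = baseline. SRB total-protein staining of parallel cultures flagged overt cytotoxicity.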

[5] = read-out: Interferon-inducible T-cell alpha chemoattractant (ITAC), CXCL11 (gene 6373); test: BSK_BE3C_ITAC: BioMAP Diversity Plus: BE3C Assay for Interferon-inducible T-cell alpha chemoattractant (ITAC) Biomarker Activity (AID 2284279); conditions: primary human bronchial epithelial cells
In short: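 ELISA read-out of I-TAC after 24 h chemical dosing of human lung primary bronchial epithelial cells; gain-of-signal fit vs DMSO baseline. Parallel SRB total-protein staining (0.1% SRB, 10% TCA fixation, 560 nm) assessed cytotoxicity.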

[6] = read-out: Interleukin-8 (IL8), CXCL8 (gene 3576); test: BSK_BE3C_IL8: BioMAP Diversity Plus: BE3C Assay for Interleukin-8 (IL8) Biomarker Activity (AID 2284280); conditions: primary human bronchial epithelial cells
In short: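 Measured at 24 h after treatment, IL-8 from human primary bronchial epithelial cells is determined by ELISA, and the response is modelled as increasing relative to DMSO negative control.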

[7] = read-out: Epidermal growth factor receptor (EGFR), EGFR (gene 1956); test: BSK_BE3C_EGFR: BioMAP Diversity Plus: BE3C Assay for Epidermal growth factor receptor (EGFR) Biomarker Activity (AID 2284281); conditions: primary human bronchial epithelial cells
In short: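 Measured 24 h after dosing in primary human bronchial epithelial cultures, EGFR was read by ELISA; gain of signal over DMSO control defined activity.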

[8] = read-out: KRT18 (gene 3875); test: BSK_BE3C_Keratin818: BioMAP Diversity Plus: BE3C Assay for Keratin 818 Biomarker Activity (AID 2284282); conditions: primary human bronchial epithelial cells
In short: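 ELISA read-out of Keratin 8/18 in BE3C human bronchial epithelial cultures, 24 h post-dosing; positive-direction fit vs DMSO baseline.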

[9] = read-out: Matrix Metallopeptidase 9 (MMP9), MMP9 (gene 4318); test: BSK_BE3C_MMP9: BioMAP Diversity Plus: BE3C Assay for Matrix Metallopeptidase 9 (MMP9) Biomarker Activity (AID 2284283); conditions: primary human bronchial epithelial cells
In short: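 Cells were dosed, incubated 24 h, then assayed for MMP-9 by ELISA; activity was fitted upward against DMSO. The system used human lung primary bronchial epithelial cells, with SRB total-protein staining run alongside for cytotoxicity.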

[10] = read-out: Plasminogen activator inhibitor-1 (PAI1), SERPINE1 (gene 5054); test: BSK_CASM3C_PAI1: BioMAP Diversity Plus: CASM3C Assay for Plasminogen activator inhibitor-1 (PAI1) Biomarker Activity (AID 2284284); conditions: primary human coronary artery smooth muscle cells;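 note: PAI-1 protein level measured by ELISA 24 h after dosing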

Measured: AC50

O=C(O)CCC(F)(F)C(F)(F)C(F)(F)C(F)(F)C(F)(F)F
inactive: all assays above

Oc1c(Cl)cc(Cl)cc1Sc1cc(Cl)cc(Cl)c1O
active: [4] 5.56 µM and 6.58 µM | [5] 3.3 µM and 3.57 µM | [6] 11.7 µM and 11.1 µM | [7] 4.89 µM and 4.9 µM | [8] 9.64 µM and 7.03 µM | [9] 2.09 µM and 1.25 µM | [10] 18.3 µM
inactive: [10]

O=S(=O)(O)C(F)(F)C(F)(F)C(F)(F)C(F)(F)C(F)(F)C(F)(F)C(F)(F)C(F)(F)C(F)(F)C(F)(F)F
active: [3] 12.2 µM | [5] 21.8 µM | [8] 21 µM and 18 µM | [9] 9.67 µM and 13.3 µM
inactive: [1] | [2] | [3] | [4] | [5] | [6] | [7] | [10]

O=C(CC(=O)C(F)(F)C(F)(F)C(F)(F)F)c1cccs1
active: [1] 46.4 µM and 35.8 µM | [2] 28.8 µM and 22.4 µM | [3] 22.4 µM | [4] 42.2 µM and 35.1 µM | [5] 24.7 µM and 24.1 µM | [6] 48.2 µM and 55.2 µM | [7] 30 µM and 20.5 µM | [8] 10.8 µM and 14.7 µM | [9] 18.5 µM
inactive: [3] | [10]

CN(CCO)S(=O)(=O)C(F)(F)C(F)(F)C(F)(F)C(F)(F)C(F)(F)C(F)(F)C(F)(F)C(F)(F)F
inactive: all assays above

C=CC(=O)OCCC(F)(F)C(F)(F)C(F)(F)C(F)(F)C(F)(F)C(F)(F)C(F)(F)C(F)(F)F
inactive: all assays above

O=C(O)C(F)(F)OC(F)(F)C(F)(F)OC(F)(F)C(F)(F)OC(F)(F)C(F)(F)C(F)(F)C(F)(F)F
inactive: [1] | [7] | [10]
active: [1] 14.6 µM | [2] 11.2 µM and 8.88 µM | [3] 54.2 µM and 7.06 µM | [4] 6.39 µM and 5.8 µM | [5] 5.77 µM and 5.71 µM | [6] 6.28 µM and 6.03 µM | [8] 3.28 µM and 2.7 µM | [9] 5.94 µM and 4.69 µM

CN(Cc1cnc2nc(N)nc(N)c2n1)c1ccc(C(=O)N[C@@H](CCC(=O)O)C(=O)O)cc1
inactive: all assays above

O=C1NS(=O)(=O)c2ccccc21
not listed: [1] | [2] | [3]
inactive: all other assays above

O=P(O)(O)CCC(F)(F)C(F)(F)C(F)(F)C(F)(F)C(F)(F)C(F)(F)C(F)(F)C(F)(F)F
active: [3] 40.1 µM
inactive: [1] | [2] | [3] | [4] | [5] | [6] | [7] | [8] | [9] | [10]

O=P(O)(O)CCC(F)(F)C(F)(F)C(F)(F)C(F)(F)C(F)(F)C(F)(F)F
inactive: all assays above

CCCCCCCCCCCC
active: [4] 7.01 µM and 6.7 µM | [5] 8.03 µM and 6.71 µM | [6] 9.52 µM | [7] 5.07 µM | [8] 5.09 µM | [9] 9.27 µM and 9.14 µM
inactive: [6] | [7] | [8] | [10]

O=C(O)CCC(F)(F)C(F)(F)C(F)(F)C(F)(F)C(F)(F)C(F)(F)F
active: [3] 14.2 µM and 23 µM and 17.1 µM
inactive: all other assays above

OCC(F)(F)C(F)(F)C(F)(F)C(F)(F)C(F)(F)C(F)(F)C(F)(F)C(F)(F)C(F)(F)C(F)(F)C(F)(F)F
inactive: [1] | [2] | [3] | [4] | [5] | [6] | [7] | [8] | [10]
active: [3] 0.216 µM | [6] 0.224 µM | [9] 229 nM and 222 nM

Oc1ccc(Cc2ccccc2O)cc1
not listed: [1] | [2] | [3]
inactive: all other assays above
